Compound activity deposited in PubChem BioAssay by several laboratories.
3CLpro inhibitor: SARS-CoV 3CLpro protease inhibitors, primary screen, biochemical, quenched FRET; Replicase polyprotein 1ab (Severe acute respiratory syndrome coronavirus), P0C6X7; recombinant SARS-CoV 3CLpro, quenched FRET peptide cleavage; inhibition, % at 6 µM; 0.14% of 290,000 active; in the data active = inhibition above about 12%
BoNT-F LC inh: BoNT/F light chain protease inhibitors, primary screen, biochemical, flow cytometry, MLPCN library; Botulinum neurotoxin type F light chain protease (Clostridium botulinum); Multiplex microsphere protease cleavage assay; inhibition, % at 10 µM; 0.22% of 360,000 active; AID 588497, 2011; in the data active = inhibition above about 35%, passing the limit was not always enough; inconclusive = no clear call, values can overlap the other calls
VHR inh abs: VHR1 phosphatase inhibitors, primary screen, biochemical, absorbance, uHTS; Dual specificity protein phosphatase 3 (Homo sapiens), P51452; recombinant VHR phosphatase, pNPP absorbance; inhibition, % at 13.3 µM; 0.52% of 290,000 active; AID 1654, 2009; in the data active = inhibition above about 50%
Target sequence (P51452 whole entry, looked up): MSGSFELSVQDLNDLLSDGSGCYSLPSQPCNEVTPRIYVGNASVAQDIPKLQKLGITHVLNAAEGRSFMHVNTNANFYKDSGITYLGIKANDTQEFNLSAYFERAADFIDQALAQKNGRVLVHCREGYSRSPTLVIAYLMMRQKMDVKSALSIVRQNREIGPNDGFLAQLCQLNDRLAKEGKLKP
Anthrax LF inh2: Bacillus anthracis LF protease inhibitors, primary screen, biochemical, multiplex microsphere, MLPCN library. inhibition, % at 10 µM. 0.12% of 360,000 active. multiplex microsphere protease cleavage assay. Lethal factor (Bacillus anthracis), P15917
BoNT A protease: BoNT/A light chain protease inhibitors, primary screen, biochemical, flow cytometry, MLPCN library | AID 588499, 2011 | Botulinum neurotoxin type A light chain protease (Clostridium botulinum A str. ATCC 3502) | inhibition, % at 10 µM | multiplex microsphere protease substrate cleavage | 0.17% of 360,000 active
Bead autofluor: flagged as autofluorescent in microsphere protease counterscreen; fluorescence intensity (concentration not given with the values); 3.1% of 360,000 active; compound autofluorescence counterscreen, microsphere flow cytometry; stronger effect = higher value; in the data active = fluorescence intensity above about 16000; inconclusive = no clear call, values can overlap the other calls
BoNTA LC inh 1: BoNT/A light chain protease inhibitors, confirmation, biochemical, flow cytometry, cherry pick 1. shares compounds with BoNT-F LC inh. multiplex microsphere protease assay. inhibition, % at 10 µM. 3% of 720 active. AID 602139, 2011; in the data active = inhibition above about 32%
BoNTF LC inh 1: BoNT/F light chain protease inhibitors, confirmation, biochemical, flow cytometry, cherry pick 1; inhibition, % at 10 µM; 720 tested, under 10 active; multiplex microsphere protease cleavage assay; shares compounds with BoNT-F LC inh; call rule not given here
Anthrax LF CP1: Bacillus anthracis LF protease inhibitors, confirmation, biochemical, multiplex microsphere, cherry pick 1. shares compounds with BoNT-F LC inh. multiplex microsphere protease cleavage assay. inhibition, % at 10 µM. 720 tested, under 10 active. AID 602142, 2011; call rule not given here
Each line names hits and unclear results; the compound was inactive in the other large screens (follow-up assays come after a bar, where shown). Shown are actives, neighbours in structure and some others; about 3.9% of the full set was active somewhere. Rule as the data show it, unless noted: active = inhibition above about 30%; inconclusive = no clear call, values can overlap the other calls; inactive = below that.

CN(C)c1ccc(/C=[N+](\[O-])C2N(c3ccccc3)C(=S)SC2(C)C)cc1 (configuration not stated)	none
CCc1ccc(C(=O)CN2C(=O)C(C)N(c3ccc(C)cc3)C2=O)cc1 (configuration not stated)	BoNT-F LC inh 49.9 | BoNTA LC inh 1 inactive | BoNTF LC inh 1 inactive | Anthrax LF CP1 inactive
CCc1nc2c(OCC3CCCCC3)cccn2c1N(C)C(=O)c1ccc(C)cc1	none (no result: 3CLpro inhibitor, VHR inh abs)
CCN1CCN(CC(=O)c2c(C)n(C)c3ccc(OC)cc23)CC1	Bead autofluor inconclusive
O=C(NCc1ccccc1)c1noc2c1CCCC2	BoNT-F LC inh 35 | BoNTA LC inh 1 inactive | BoNTF LC inh 1 inactive | Anthrax LF CP1 inactive
CCCCNc1nnc(SCC(=O)c2c[nH]c3ccccc23)s1	BoNT A protease 54 | BoNTA LC inh 1 inactive | BoNTF LC inh 1 inactive | Anthrax LF CP1 inactive
Cc1ccc(-n2nc3c(c2NC(=O)c2ccc(S(=O)(=O)N4CCOCC4)cc2)CSC3)c(C)c1	none
COc1ccc(-c2nnc(SCC(=O)Nc3ccc(C(=O)O)cc3)n2-c2ccc(Cl)cc2)cc1	none | BoNTA LC inh 1 inactive | BoNTF LC inh 1 inactive | Anthrax LF CP1 inactive
Clc1ccc(Cc2ccc(SCc3ccccc3)nn2)c(Cl)c1	BoNT-F LC inh 43, Bead autofluor inconclusive | BoNTA LC inh 1 inactive | BoNTF LC inh 1 inactive | Anthrax LF CP1 inactive
Cc1nn(CC(=O)NCCc2cccs2)c(=O)c2cc3ccccc3n12	Anthrax LF inh2 34, BoNT A protease 38 | BoNTA LC inh 1 inactive | BoNTF LC inh 1 inactive | Anthrax LF CP1 inactive
CCCN1C(=O)CC(c2ccc(OC)c(OC)c2)C1=O (configuration not stated)	none (no result: 3CLpro inhibitor, VHR inh abs)
O=C(Nc1ccccc1C(=O)Nc1nncs1)c1ccccc1	BoNT-F LC inh 39.6 | BoNTA LC inh 1 inactive | BoNTF LC inh 1 inactive | Anthrax LF CP1 inactive
Cc1c(CC(=O)O)c(=O)oc2cc(OCc3ccc(Br)cc3)ccc12	none
CCCCOc1ccc(C(O)(CCC)CCN2CCOCC2)cc1 (configuration not stated)	none
S=C1NC2=C(C(c3ccc(Br)cc3)N1)N1CCC2CC1 (configuration not stated)	none
Cc1ccc(C(=O)Nc2ccc(O)cc2C(=O)O)cc1	none | BoNTA LC inh 1 inactive | BoNTF LC inh 1 inactive | Anthrax LF CP1 inactive
CCc1ccc(OCCCC(=O)Nc2ccc(N3CCCCC3)cc2)cc1	BoNT-F LC inh 39.7 | BoNTA LC inh 1 inactive | BoNTF LC inh 1 inactive | Anthrax LF CP1 inactive
O=C(CSc1nncn1-c1ccccc1)c1c[nH]c2ccccc12	BoNT A protease 53 | BoNTA LC inh 1 inactive | BoNTF LC inh 1 inactive | Anthrax LF CP1 inactive
O=C(Oc1c(-c2ccccc2)c(=O)n2c3c(cccc13)CC2)c1ccc(F)cc1	BoNT-F LC inh inconclusive, Anthrax LF inh2 37, BoNT A protease inconclusive | BoNTA LC inh 1 inactive | BoNTF LC inh 1 inactive | Anthrax LF CP1 inactive
COCCNCC(=O)N1CCCCCC1	none
CCOC(=O)C(=O)NC1CCSC1=O (configuration not stated)	none
Cc1ccc(-c2nc3cc(Br)cnc3nc2-c2ccc(C)cc2)cc1	BoNT A protease 45.7 | BoNTA LC inh 1 inactive | BoNTF LC inh 1 inactive | Anthrax LF CP1 inactive
Cc1nc2sccn2c(=O)c1S(=O)(=O)NCC1CCN(Cc2ccccc2Cl)CC1	none
O=C(CC(=O)Nc1ccccc1F)Nc1ccccc1F	Anthrax LF inh2 41.5 | BoNTA LC inh 1 inactive | BoNTF LC inh 1 inactive | Anthrax LF CP1 inactive
COCC(C)NS(=O)(=O)c1ccc(C(=O)NCCCn2ccc3ccccc32)cc1 (configuration not stated)	none | BoNTA LC inh 1 inactive | BoNTF LC inh 1 inactive | Anthrax LF CP1 inactive
O=C(Nc1cnn(Cc2ccccc2)c1)c1cc2nc(-c3ccco3)cc(C(F)(F)F)n2n1	none | BoNTA LC inh 1 inactive | BoNTF LC inh 1 inactive | Anthrax LF CP1 inactive
CCN(C(=O)COc1nc(C)cc(C)c1C#N)c1ccccc1	Anthrax LF inh2 37.5 | BoNTA LC inh 1 inactive | BoNTF LC inh 1 inactive | Anthrax LF CP1 inactive
Cc1cccc2cc(C(c3nnnn3C3CCCC3)N3CCOCC3)c(=O)[nH]c12 (configuration not stated)	BoNT A protease inconclusive, Bead autofluor 21873 | BoNTA LC inh 1 inactive | BoNTF LC inh 1 inactive | Anthrax LF CP1 inactive
Nc1c(C(=O)NC2CCCC2)c2nc3ccccc3nc2n1CC1CCCO1 (configuration not stated)	BoNT A protease 30.7 | BoNTA LC inh 1 inactive | BoNTF LC inh 1 inactive | Anthrax LF CP1 inactive
CCOC(=O)Cn1c2ccc(F)cc2c2nc(C)sc21	none
O=c1[nH]c(C2CCCN(S(=O)(=O)c3cccc(F)c3)C2)nc2c1nnn2Cc1ccccc1 (configuration not stated)	none
O=C(CCNC(=O)c1ccccc1)NCCc1ccc(Cl)cc1	Anthrax LF inh2 37.6 | BoNTA LC inh 1 inactive | BoNTF LC inh 1 inactive | Anthrax LF CP1 inactive
N#CCSCC(=O)Nc1ccc(Br)cc1	none
Oc1ccc(C[C@H]2CNC(=S)N2C[C@H]2CCCN2C[C@H](Cc2ccccc2)N2C[C@H](Cc3ccc(O)cc3)N(CCc3ccccc3)C2=S)cc1	none (no result: 3CLpro inhibitor, VHR inh abs)
COCCN(C(=O)CC(C)(C)C)c1nnc(-c2cccnc2)s1	none
CC(C)c1ccc2nc3sc(C(=O)N4CCc5ccccc5C4)c(N)c3cc2c1	none | BoNTA LC inh 1 inactive | BoNTF LC inh 1 inactive | Anthrax LF CP1 inactive
Clc1cccc(Cl)c1-c1noc(CN2CCOCC2)n1	BoNT-F LC inh inconclusive, Anthrax LF inh2 36, BoNT A protease inconclusive | BoNTA LC inh 1 inactive | BoNTF LC inh 1 inactive | Anthrax LF CP1 inactive
O=C(COC(=O)c1ccc(Cl)c([N+](=O)[O-])c1)NC1CCCC1	none (no result: VHR inh abs)
CC(=O)N1N=C(c2ccccc2)CC1c1cccc([N+](=O)[O-])c1 (configuration not stated)	BoNT-F LC inh 41.9 | BoNTA LC inh 1 inactive | BoNTF LC inh 1 inactive | Anthrax LF CP1 inactive
CN(C)c1cccc(C(=O)NCCCn2ccc3ccccc32)c1	none | BoNTA LC inh 1 inactive | BoNTF LC inh 1 inactive | Anthrax LF CP1 inactive
Cc1cc(C)c2cc(C(c3nnnn3C3CCCC3)N3CCOCC3)c(=O)[nH]c2c1 (configuration not stated)	none | BoNTA LC inh 1 inactive | BoNTF LC inh 1 inactive | Anthrax LF CP1 inactive
Cc1ccc(NCc2ccc(C)s2)cc1	none (no result: BoNT-F LC inh, Anthrax LF inh2, BoNT A protease, Bead autofluor)
